The test system of test [1] is Wnt5a (protein binding on small-molecule microarray). Kind of test: small molecules binding Wnt5a protein – biophysical, small-molecule microarray, 635/667 nm fluorescence, primary screen (AID 1142).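 Note: fluorescence read at 667 nm with signal to noise per printed feature.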 The conditions noted are these: 635 nm fluorescence, higher = more signal.
Test [2] in a line: ATP-based viability of Huh7 replicon cells – cell-based, CellTiter-Glo luminescence, basal, 48 h, cytotoxicity control for HCV replication inhibitor project, primary screen (AID 1143).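 Note: Huh7 hepatoma cells carrying a hepatitis C replication reporter with no stimulus; test concentration not given here.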 The conditions noted are these: higher = more signal, called active from +8 up or from −8 down.
Test [3] can be described thus: Pseudomonas biofilm growth suppression – PAO1 strain, BacTiter-Glo luminescence, LB-PBS, primary screen (AID 1144). The conditions noted are these: P. aeruginosa PAO1 biofilm, 12 h, higher = more signal.
A short description of test [4]: basal CRE-LacZ reporter activity in PC12 – cell-based, unstimulated, primary screen (AID 1145). As to conditions: no forskolin, luminescence, 4.5 h, higher = more signal, called active from +8 up or from −8 down.
A short description of test [5]: forskolin-driven CRE-LacZ activity in PC12 – cell-based, CRE-LacZ reporter, forskolin-stimulated, primary screen (AID 1146).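 Note: PC12 cells with 6xCRE LacZ reporter stimulated by forskolin 10 µM; beta-galactosidase reporter signal reflecting CREB driven transcription.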 As to conditions: luminescence, 4.5 h, higher = more signal, called active from +8 up or from −8 down.
Test [6] has as its target Streptavidin (Streptomyces avidinii) (UniProt P22629). Put plainly: compounds binding control protein streptavidin – biophysical, small-molecule microarray, 635/667 nm fluorescence, artefact control for SMM compound annotation, primary screen (AID 1147).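 Note: signal reflects streptavidin binding to arrayed compounds as a control protein.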 As to conditions: higher = more signal.
Test [7] can be described thus: probe aInhba binding on compound microarray – biochemical, small-molecule microarray, 635/667 nm fluorescence, primary screen (AID 1148).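 Note: score merges 667nm spot fluorescence with signal-to-noise for antibody binding to printed compounds.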 The conditions noted are these: higher = more signal.
Test [8] has as its target Torsin-1A (Homo sapiens) (UniProt O14656). Kind of test: TOR1A wild-type binding on microarray – cell lysate, small-molecule microarray, lysate, 635/667 nm, primary screen (AID 1149). The conditions noted are these: COS7 hTOR1A-WT lysate, 635 nm fluorescence, higher = more signal.
For test [9] the target is unchanged. Put plainly: torsin A mutant lysate binding on microarrays – cell lysate, small-molecule microarray, COS7 lysate, 635/667 nm fluorescence, primary screen (AID 1150).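 Note: score pools 667 nm emission and signal to noise measuring lysate protein binding.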 The conditions noted are these: COS7 hTOR1A mutant lysate, 635 nm fluorescence, higher = more signal.
Test [10] concerns Sonic hedgehog protein (Shh). Put plainly: Sonic hedgehog microarray binding compounds – biochemical, small-molecule microarray, 635/667 nm fluorescence, primary screen (AID 1151).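 Note: Shh protein binding to compounds spotted on small-molecule microarray slides; score combines spot fluorescence intensity with signal-to-noise across triplicate slides.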 As to conditions: 635 nm fluorescence, higher = more signal.
The nature of test [11]: optical density shifts of acrAB sulA E. coli – strain DRC41, OD650, 48 h, E. coli filamentation inducer project, primary screen (AID 1152).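 Note: E. coli MC1000 strain DRC41 lacking acrAB efflux pump and sulA.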 As to conditions: higher = more signal, called active from +8 up or from −8 down.
Test [12] is described as follows: probe aLefty1 binding on compound microarray – biochemical, small-molecule microarray, 635/667 nm fluorescence, primary screen (AID 1153).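 Note: score merges spot fluorescence with signal-to-noise ratio from the scanned slide images.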 As to conditions: higher = more signal.
Test [13] can be described thus: plasmodial surface anion channel blockers, osmotic lysis – cell-based, P. falciparum Indochina, OD700, 1 h, primary screen (AID 1154). The conditions noted are these: P. falciparum Indochina infected RBC osmotic lysis, higher = more signal, called active from +8 up or from −8 down.
Test [14] can be described thus: plasmodial surface anion channel blockers, osmotic lysis – cell-based, P. falciparum Indochina, OD700, 2 h, primary screen (AID 1155).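 Note: lysis reports solute entry through the parasite surface anion channel PSAC.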 The conditions noted are these: P. falciparum Indochina infected erythrocytes, higher = more signal, called active from +8 up or from −8 down.
Test [15] is described as follows: changes in parasitized red cell lysis, either direction – P. falciparum Indochina, OD700, 3 h, PSAC antagonist project, primary screen (AID 1156). As to conditions: P. falciparum-infected erythrocytes, osmotic lysis, higher = more signal, called active from +8 up or from −8 down.
A short description of test [16]: plasmodial surface anion channel blockers, osmotic lysis – cell-based, P. falciparum Indochina, OD700, 18 h, primary screen (AID 1157). The conditions noted are these: P. falciparum Indochina infected erythrocytes, osmotic lysis OD700, 18 h; higher = more signal, called active from +8 up or from −8 down.
A short description of test [17]: S6 kinase pathway phospho-S6 level changes – cell-based, A549, cytoblot, luminescence, serum-stimulated, primary screen (AID 1158).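 Note: serum-stimulated A549 lung adenocarcinoma cells; signal is phosphorylated S6 detected by cytoblot immunostaining with HRP secondary.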 As to conditions: 5 h, higher = more signal.
Test [18] has as its target NADPH oxidase 2 (Homo sapiens) (UniProt P04839). Put plainly: compounds shifting NOX2 Amplex Red fluorescence – cell-based, HEK293-NOX2, PMA-stimulated, NOX inhibitor project, primary screen (AID 1159). Note: test concentration not given here. The conditions noted are these: 45 min, higher = more signal, called active from +8 up or from −8 down.
The target in test [19] is NADPH oxidase 4 (Homo sapiens) (UniProt Q9NPH5). Kind of test: compounds shifting NOX4 Amplex Red fluorescence – cell-based, HEK293-NOX4, tetracycline-induced, NOX inhibitor project, primary screen (AID 1160). The conditions noted are these: HEK293-NOX4, Amplex Red H2O2 fluorescence, 45 min; higher = more signal, called active from +8 up or from −8 down.
Test [20] has as its target NADPH oxidase 5 (Homo sapiens) (UniProt Q96PH1). Kind of test: compounds shifting NOX5 Amplex Red fluorescence – cell-based, HEK293-NOX5, NOX inhibitor project, primary screen (AID 1161). The conditions noted are these: HEK293-NOX5, ionomycin, 45 min, higher = more signal.

Calls of active or inactive are those of the source. Unless noted, the rule behind the calls is not given here.

This note sets out measurements from PubChem BioAssay.

Torsin-1A (Homo sapiens), sequence (O14656 whole entry, looked up): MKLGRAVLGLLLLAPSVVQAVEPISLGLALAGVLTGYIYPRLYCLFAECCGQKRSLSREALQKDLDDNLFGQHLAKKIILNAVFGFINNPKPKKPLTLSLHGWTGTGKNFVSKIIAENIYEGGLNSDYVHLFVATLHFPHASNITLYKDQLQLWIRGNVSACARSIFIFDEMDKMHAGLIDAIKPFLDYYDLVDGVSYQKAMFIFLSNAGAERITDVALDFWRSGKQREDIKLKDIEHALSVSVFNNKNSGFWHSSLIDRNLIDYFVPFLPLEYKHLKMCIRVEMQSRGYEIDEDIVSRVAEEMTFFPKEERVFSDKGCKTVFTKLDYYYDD
Streptavidin (Streptomyces avidinii), sequence (P22629 whole entry, looked up): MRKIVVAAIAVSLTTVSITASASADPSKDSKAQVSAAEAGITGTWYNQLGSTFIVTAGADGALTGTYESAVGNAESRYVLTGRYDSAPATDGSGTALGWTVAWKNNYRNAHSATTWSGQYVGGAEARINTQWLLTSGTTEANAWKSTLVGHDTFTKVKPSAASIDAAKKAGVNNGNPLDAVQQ
NADPH oxidase 5 (Homo sapiens), sequence (Q96PH1 whole entry, looked up): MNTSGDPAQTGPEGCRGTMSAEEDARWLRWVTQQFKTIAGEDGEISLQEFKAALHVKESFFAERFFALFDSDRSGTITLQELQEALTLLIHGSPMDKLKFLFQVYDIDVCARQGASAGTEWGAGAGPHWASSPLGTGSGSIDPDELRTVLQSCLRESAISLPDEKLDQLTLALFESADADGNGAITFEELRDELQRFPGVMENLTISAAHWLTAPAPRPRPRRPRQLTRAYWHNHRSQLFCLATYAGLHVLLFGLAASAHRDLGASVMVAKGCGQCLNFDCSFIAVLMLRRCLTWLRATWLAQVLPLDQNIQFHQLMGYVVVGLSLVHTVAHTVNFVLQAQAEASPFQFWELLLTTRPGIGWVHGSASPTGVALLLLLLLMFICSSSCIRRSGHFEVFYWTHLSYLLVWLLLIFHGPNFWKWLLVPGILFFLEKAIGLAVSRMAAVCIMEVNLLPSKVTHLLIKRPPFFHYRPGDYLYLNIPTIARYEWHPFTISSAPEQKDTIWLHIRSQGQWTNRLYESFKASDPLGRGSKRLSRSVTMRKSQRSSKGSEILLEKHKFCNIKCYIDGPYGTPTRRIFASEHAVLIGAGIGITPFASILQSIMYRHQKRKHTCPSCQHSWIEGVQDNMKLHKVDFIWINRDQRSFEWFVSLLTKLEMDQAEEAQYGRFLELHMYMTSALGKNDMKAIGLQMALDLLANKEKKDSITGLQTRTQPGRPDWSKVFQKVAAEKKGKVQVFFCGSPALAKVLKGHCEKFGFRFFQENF
NADPH oxidase 2 (Homo sapiens), sequence (P04839 whole entry, looked up): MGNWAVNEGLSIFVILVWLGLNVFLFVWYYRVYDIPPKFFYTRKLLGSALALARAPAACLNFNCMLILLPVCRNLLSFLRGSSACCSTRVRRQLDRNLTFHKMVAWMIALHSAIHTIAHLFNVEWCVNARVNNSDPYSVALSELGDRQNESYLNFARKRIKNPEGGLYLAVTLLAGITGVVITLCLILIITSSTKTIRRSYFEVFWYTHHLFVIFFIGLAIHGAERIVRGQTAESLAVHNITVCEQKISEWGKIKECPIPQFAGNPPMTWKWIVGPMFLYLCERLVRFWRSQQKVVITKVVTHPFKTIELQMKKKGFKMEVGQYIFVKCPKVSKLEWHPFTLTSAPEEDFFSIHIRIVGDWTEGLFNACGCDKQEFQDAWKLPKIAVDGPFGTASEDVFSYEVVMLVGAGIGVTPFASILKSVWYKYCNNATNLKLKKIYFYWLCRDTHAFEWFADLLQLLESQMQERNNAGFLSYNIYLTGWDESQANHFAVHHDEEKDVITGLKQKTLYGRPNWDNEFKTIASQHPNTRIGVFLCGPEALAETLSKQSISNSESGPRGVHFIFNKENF
NADPH oxidase 4 (Homo sapiens), sequence (Q9NPH5 whole entry, looked up): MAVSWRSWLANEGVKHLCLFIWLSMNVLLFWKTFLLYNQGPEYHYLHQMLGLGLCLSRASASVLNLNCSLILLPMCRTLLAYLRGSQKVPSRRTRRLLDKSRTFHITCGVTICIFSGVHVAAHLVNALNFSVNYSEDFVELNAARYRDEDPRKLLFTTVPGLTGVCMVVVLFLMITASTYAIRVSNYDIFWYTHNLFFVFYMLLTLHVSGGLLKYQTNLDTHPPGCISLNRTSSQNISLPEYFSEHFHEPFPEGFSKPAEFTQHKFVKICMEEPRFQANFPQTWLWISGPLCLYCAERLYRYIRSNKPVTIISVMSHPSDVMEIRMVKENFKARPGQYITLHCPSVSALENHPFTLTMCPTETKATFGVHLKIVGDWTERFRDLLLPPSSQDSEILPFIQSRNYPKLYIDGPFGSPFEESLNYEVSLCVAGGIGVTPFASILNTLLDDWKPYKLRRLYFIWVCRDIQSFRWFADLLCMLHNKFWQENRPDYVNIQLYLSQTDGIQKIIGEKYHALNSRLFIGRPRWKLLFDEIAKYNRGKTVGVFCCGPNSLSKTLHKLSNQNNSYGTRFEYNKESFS

Regarding `CCOC(=O)C[C@H]1[C@H](OC(=O)c2cc3ccccc3oc2=O)[C@@H](NC(=O)c2ccccc2)c2cc(OCCCO)ccc2N1C(=O)c1ccc2ccccc2n1`, the composite z-score in test [1] was 0.343; in test [6] it was 0.865; in [7], -0.0405; in the test with Torsin-1A (Homo sapiens) [8], 0.0356; with Torsin-1A (Homo sapiens) [9] it was 0.611; in test [10] it was 0.954. The molecule also showed a composite z-score in test [12] of -0.0969. The z-score in test [2] was -0.468 (inactive); in test [3], 0.594 (inactive); in test [4], 9.1 (active); in test [5], -0.539 (inactive); in test [11] it was 0.0582 (inactive); in test [13], 10.4 (active). In addition, the z-score was 1.33 (inactive) in test [14]; 1.17 (inactive) in test [15]; 0.599 (inactive) in test [16]; -0.253 in test [17]; 0.543 (inactive) in test [18]; 0.43 (inactive) in test [19]. Besides, in test [20], the z-score is 1.44.
On to `COC(=O)[C@@]1(Cc2ccccc2)N=C(c2ccc(OCCCO)cc2)O[C@H]1c1ccccc1`, for which the composite z-score in [1] was 0.912; in test [6] it was -0.369; in test [7], 0.0816; with Torsin-1A (Homo sapiens) [8], 0.348; with Torsin-1A (Homo sapiens) [9] it was 1.74; in [10] it was -0.0883. For the same molecule, the composite z-score in test [12] was 0.236. The z-score in [2] is -4.45 (inactive); in [3] it was 0.35 (inactive); in test [4], 1.45 (inactive); in test [5] it was -2.12 (inactive); in [11] it was 0.792 (inactive); in [13], 23.4 (active). The z-score in test [14] is 12.2 (active); in test [15] it was 0.737 (inactive); in test [16], 1.89 (inactive); in test [17], -0.182; in test [18] it was -5.76 (inactive); in test [19] it was -0.904 (inactive). For the same molecule, the z-score in [20] was -3.
For `CCOC(=O)C[C@H]1[C@H](OC(=O)c2ccc(C(=O)c3ccccc3)cc2)[C@@H](NC(=O)CC(C)C)c2cc(OCCCO)ccc2N1C(=O)c1ccc2ccccc2n1`, the composite z-score in [1] is 0.188; in [6], 1.22; in test [7] it was -0.003; in the test with Torsin-1A (Homo sapiens) [8] it was 0.396; with Torsin-1A (Homo sapiens) [9], 0.15; in test [10], 1.27. In test [12], this molecule returned a composite z-score of -0.0518. The z-score in test [2] is -0.772 (inactive); in [3], -1.04 (inactive); in test [4], 0.469 (inactive); in test [5], -0.23 (inactive); in [11], 1.66 (inactive); in test [13], 3.64 (inactive). For the same molecule, the z-score in test [14] was 0.582 (inactive); in [15], 0.0206 (inactive); in test [16], -0.135 (inactive); in test [17], 0.276; in test [18], -1.46 (inactive); in [19] it was 0.892 (inactive). In addition, the z-score in [20] turned out to be 0.97.
With `COCCOC(=O)N1C(=O)[C@@]2(c3cc(C#CCCO)ccc31)[C@H](C(N)=O)[C@H]1C(=O)O[C@H](c3ccccc3)[C@H](c3ccccc3)N1[C@@H]2c1ccc(O)cc1`, the composite z-score in test [1] is 0.186; in [6] it was -0.36; in test [7], -0.163; in the test with Torsin-1A (Homo sapiens) [8], -0.192; with Torsin-1A (Homo sapiens) [9] it was -0.176; in [10] it was -0.412. In test [12], the composite z-score was -0.15. Moreover, the z-score in test [2] is 0.505 (inactive); in test [3], 0.676 (inactive); in [4], -0.602 (inactive); in [5] it was -0.702 (inactive); in test [11], -0.903 (inactive); in test [13], 2.44 (inactive). In addition, the z-score in [14] is 0.213 (inactive); in test [15], -0.458 (inactive); in [16] it was -0.0317 (inactive); in [17] it was -0.237; in test [18], 0.463 (inactive); in [19], 0.561 (inactive). In addition, the z-score in test [20] is 0.728.
